In all, about 48,000 compounds went through this assay and about 13,000 (27%) showed an effect of 50% or more. Some of the results follow.
The compounds below were run on Wolbachia pipientis (assay: Anti-Wolbachia Cell-Based Screen). Conditions: 5 µM.
Format: functional
Design: scale not given: in the data most compounds retested in dose-response had high values
COc1cc(S(=O)(=O)N2C[C@@H](C)[C@@](C)(O)C2)c(C)cc1C was tested, and the “Percent Effect” value was -12.13%.
With O=C(NCCNc1cnccn1)N1CCN(Cc2cccnc2)CC1 the “Percent Effect” value was 1.12%.
With Cn1cnc(-c2nc(C(=O)NCCN3CCCC3)c3ccccn23)c1 the “Percent Effect” value was -11.17%.
For CCc1ccc(CN(CCN(C)C)Cc2ccc(C)s2)nc1, the “Percent Effect” value was 19.31%.
In the case of Nc1nc(N)c2c(n1)OC1(CCN(C(=O)CC3CCNCC3)CC1)C2, the “Percent Effect” value was 145.9%.
With Cn1c(CN2CCN(CC3CCCO3)CC2)nc2ccccc21 (centres undefined) the “Percent Effect” value was -23.45%.
With COc1c(C2CCCN2C(=O)c2csc(C3CC3)n2)c(C)nn1C (centres undefined) the “Percent Effect” value was 61.26%.
Cn1nnc2cc(C(=O)NS(=O)(=O)c3cccc(C#N)c3)ccc21 was tested, and the “Percent Effect” value was -4.102%.
In the case of CCNc1cc2c(nn1)CCN(C(=O)c1c(C)noc1C)C2, the “Percent Effect” value was 134.6%.
In the case of CCC(NS(C)(=O)=O)c1ccccc1C (centres undefined), the “Percent Effect” value was -2.544%.
CCC1(CO)CCCN(C(=O)c2cc(COc3cccc(F)c3)[nH]n2)C1 (centres undefined) was tested, and the “Percent Effect” value was 87.47%.
O=S(=O)(CCN1CCCC1Cn1cncn1)c1ccccc1 (centres undefined) was tested, and the “Percent Effect” value was 102.1%.
Fc1ccc(CN2CCCCC2Cn2cncn2)c2ncccc12 (centres undefined) was tested, and the “Percent Effect” value was 6.637%.
For CCOC(=O)CCCNc1nc(C(C)(C)C)nc2c1cnn2C, the “Percent Effect” value was 0.3135%.
With CCN(Cc1cccc(-c2ccncc2)c1)S(C)(=O)=O the “Percent Effect” value was 22.59%.
In the case of Cc1cnn(CC2CCCN2c2ncnc3ccccc23)c1 (centres undefined), the “Percent Effect” value was -22.63%.
CCCn1nccc1-c1nccnc1CC1CCN(C(C)=O)CC1 was tested, and the “Percent Effect” value was 113%.
In the case of CC1(C(=O)NCc2cc(F)cc(F)c2)CCOCC1, the “Percent Effect” value was 100.6%.
With COc1cccc(CCC(=O)N2CCCC(n3cc(C)cn3)C2)c1 (centres undefined) the “Percent Effect” value was -1.259%.
For CC(C)NC(=O)NC[C@H]1OC[C@@H](NCc2cccs2)[C@@H]1O, the “Percent Effect” value was 11.97%.
CS(=O)(=O)Nc1ccc(CNC(=O)CN2CCc3ccccc32)cc1 was tested, and the “Percent Effect” value was 8.101%.
Cc1cccc(NCc2ncc(C(C)(C)C)o2)c1 was tested, and the “Percent Effect” value was -14.59%.
CNC(=O)[C@@H]1COC[C@H]2CN(C(=O)COc3ccccc3)C[C@H]21 was tested, and the “Percent Effect” value was -5.187%.
For CN(c1ccncn1)C1CC2(CCN(C(=O)Cc3cccs3)C2)C1 (centres undefined), the “Percent Effect” value was 98.18%.
In the case of Cc1nc2ccccc2c(=O)n1Cc1nnnn1C1CC1, the “Percent Effect” value was -4.17%.
For CSc1ccc(-c2nc(CN3CCC(NC(C)=O)C3)c(C)o2)cc1 (centres undefined), the “Percent Effect” value was -8.203%.
CN(C)c1ccc(CCNC(=O)NCc2ccc(N(C)C)nc2)cc1 was tested, and the “Percent Effect” value was 5.041%.
For CC(C)(C)NC(=O)c1cnc(C(C)(C)C)s1, the “Percent Effect” value was 6.371%.
In the case of CC(NC(=O)N1CCN(c2cccs2)CC1)c1ccc(C#N)cc1 (centres undefined), the “Percent Effect” value was -13.59%.
For CC(C)Cn1cncc1CNC1CCSC1 (centres undefined), the “Percent Effect” value was 0.928%.
For CC(CNC(=O)NCc1ccsc1)CC1(C)OCCO1 (centres undefined), the “Percent Effect” value was -12.21%.
With COc1ccc(Br)cc1NCC(=O)NC(C)(C#N)C1CC1 (centres undefined) the “Percent Effect” value was 14.48%.
With OCCN1CCCCC1c1cc[nH]n1 (centres undefined) the “Percent Effect” value was 167%.
In the case of COc1ccc(CNCCc2cccc(C(N)=O)c2)cc1O, the “Percent Effect” value was 8.083%.
With Cc1ccc(N2C[C@H]3OCC[C@H]3[C@H](C(=O)NC3CCC3)C2)nn1 the “Percent Effect” value was -15.47%.
CNCC(=O)Nc1cccc(-c2cnc(NCCO)nc2)c1 was tested, and the “Percent Effect” value was 140.4%.
Cc1nccc(CNC(=O)CCc2c(C)nc3cc(O)nn3c2C)n1 was tested, and the “Percent Effect” value was 98.09%.
With CC(C)CN1CC[C@@H]2[C@@H]1CCN2S(=O)(=O)c1cccs1.O=C(O)C(F)(F)F the “Percent Effect” value was -11.08%.
In the case of CCC(CNC(=O)N1CCOCC2(CCOCC2)C1)c1ccccc1 (centres undefined), the “Percent Effect” value was -24.39%.
For Cc1ccc(S(=O)(=O)N2CCc3nc(C4CCNCC4)ncc3C2)cc1.Cl, the “Percent Effect” value was -12.78%.
With CCC(C)NC(=O)Cc1c(C)nc2c(c1C)c(=O)[nH]n2C (centres undefined) the “Percent Effect” value was -5.261%.
Cc1ccc(-c2ncc(C(=O)NCCNc3ncccn3)s2)c(C)c1 was tested, and the “Percent Effect” value was -5.367%.
In the case of CCCc1cc(=O)[nH]c2nnc(SCC(=O)NC(C)(C)C)n12, the “Percent Effect” value was 7.571%.
For O=C(NCC1CC2(CO1)CN(c1ncccn1)C2)C1CCC1 (centres undefined), the “Percent Effect” value was 124.3%.
With C[C@@H]1CN(Cc2c[nH]c(CC3CCCC3)n2)CC[C@]1(C)O the “Percent Effect” value was 8.823%.
With CCOc1cc(C(=O)N2CCCC(c3noc(C)n3)C2)ccc1OC (centres undefined) the “Percent Effect” value was 123.2%.
For COc1ccc(Oc2ncccc2NC(=O)N2CCOCC2C)cc1 (centres undefined), the “Percent Effect” value was -2.613%.
With O=C(NCc1ccccc1CO)Nc1ccc2c(c1)CCC2 the “Percent Effect” value was -12.78%.
For COc1ccccc1C(=O)Nc1c(F)c(C(=O)N2CCCC2)nn1C, the “Percent Effect” value was 113.5%.
CCOc1ccc(N(CCC#N)C(=O)c2ccc(SC)nc2)cc1 was tested, and the “Percent Effect” value was -11.41%.
In the case of COCCN1C[C@@H]2CN(Cc3ccoc3)CCC[C@]2(C(=O)O)C1.O=C(O)C(F)(F)F.O=C(O)C(F)(F)F, the “Percent Effect” value was -3.751%.
CC1CCN(C(=O)c2cn(-c3cc(N4CCOCC4)ncn3)cn2)CC1 was tested, and the “Percent Effect” value was 4.259%.
With N#Cc1ncn(CCC(=O)Nc2ccc(Cl)cc2F)n1 the “Percent Effect” value was 11.11%.
COCC(=O)N1Cc2nccn2CC(COc2cccnc2)C1 (centres undefined) was tested, and the “Percent Effect” value was 115.8%.
For O=C(O)C(F)(F)F.O=C(O)C(F)(F)F.O=C1CC(c2ccncc2)C2(CCN(CC3CC3)CC2)N1 (centres undefined), the “Percent Effect” value was 90.78%.
With CCc1n[nH]c(C(=O)NCCn2nccc2C)c1C the “Percent Effect” value was 177.1%.
In the case of Nc1ccc(C(=O)N2CCC(Oc3cccc(C(F)(F)F)c3)CC2)cn1, the “Percent Effect” value was -4.227%.
CCCn1nccc1C(=O)N1CCN(C2CCc3ccccc3C2)CC1 (centres undefined) was tested, and the “Percent Effect” value was -8.816%.
For Cc1ccc(N2CCCc3sc(C(=O)NCCO)nc32)nn1, the “Percent Effect” value was -4.347%.
Cc1noc(C)c1CN(C)CC(=O)/N=c1\cc[nH]n1C(C)C1CC1 (centres undefined) was tested, and the “Percent Effect” value was -5.789%.
In the case of Cc1ccc(C(=O)N2CC[C@H](N3CCOCC3)[C@H](CCCO)C2)cc1O, the “Percent Effect” value was -3.81%.
For Cc1ccc(C(=O)N2CCCC(N)CC2)cc1N1CCNC1=O (centres undefined), the “Percent Effect” value was -4.611%.
For CS(=O)(=O)NC[C@]12COC[C@H]1CN(CCc1ccccc1)C2.O=C(O)C(F)(F)F, the “Percent Effect” value was 1.225%.
NC(=O)CCCNC(=O)c1cc(Br)c2c(c1)OCCO2 was tested, and the “Percent Effect” value was -9.821%.

From ChEMBL document CHEMBL3988442, “University of Dundee, Small-Polar-MMV Screening Library” (2021)
